# Data published in the supplement of paper PMC6555819.
# Tested on: PPARg:RXRa DBDmut IVT, anti-RXR (DBD mutation: RXRa K156A/R161A, NR concentration 270 nM, RXRa partner concentration 90 nM)
# Test: PBM binding z-score (relative to random genomic background probes); higher = stronger binding; sequences stand for … in GC…GCGATTGACAGCGTAGAATGAAGG
# Procedure, shortened: (§1)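 Ligand-free nuclear receptor dimers were bound for 1 h to custom Agilent 4×180K protein-binding microarrays. Detection used antibodies against each partner (one per run). Binding z-scores rest on regression-normalized fluorescence, with random background probes as the reference.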
row,Sequence,PBM binding z-score
1,TCTCGGAGGACACGACAGGTCAGAGCTCGACATC,0.919
2,CCTCGGAGGACTGAAGGTCAGAGCTGTCCGCTTT,-0.418
3,TCGGACAGGTGAAGGTAACTCAGGTACGCAGTCG,2.03
4,CCGTACGGGTCACTCCAGGTTATAGCATCGGAGT,1.15
5,TCGAGTAGGTTAGGGGAATTCAGAATGGCGTCGA,2.13
6,CGTTACGGGTCACGAGGTTATAGCACGACGAGCG,4.5
7,GGAACGAGGACATTCGAGTTGATAGCATGGCGAT,0.421
8,CGTCAAAGTTCTACTAAGGTAACGTAAAGCACGC,0.0553
9,TCATATAGGTAAAGGTGACAGTCGAACGATATGA,4.04
10,CTCGAAAGGTCGTGCTCAGGAGAGTATACCAAAC,0.885
11,GGAACGAGGGCATTCGAGTTTATAGCATGGCGAT,2.91
12,GATACAGGGTCACGGCCAGAGTACGCGTATTGAT,4.17
13,ATATGTAAGTTATCGGGTCATTCAGTTTGCGCAT,2.89
14,TCACCAAGGTGAGCTGAGGTCGTTGATCCAACTC,1.73
15,GCATATCGGTAATACAAGGTGAAAGTCCGATTGT,0.472
16,ACAGACAGGTGATGAAGGTCACTCAGGCTATCAT,0.771
17,ACAGACAGGTGCTGAAGGTAACTCAGGCTATCAT,-0.133
18,CCTTACGGGTCAAGGTTCTAGCACGGGTGGTACG,1.5
19,ACTAGCAGGCAAAGTTTGGGTCACTCAAACAAAG,-0.359
20,GATACAGGGTCAGCTAGAGGCCAGGGTATGGAAA,0.631

row,Sequence,PBM binding z-score
1,ACTAGCAGGCCAAGTTTGCGTCACTCAAACAAAG,0.769
2,GTACCAAGGTGAATAGGTAGTTGATGAGTAGGCG,1.51
3,ATCGAAAGGTCGACAAGGTGAGTATACACCGTTT,0.456
4,CAGCCTAGGTCAGGGGCAGTATAGGAGGAACGTT,1.2
5,CAAGACAGGTGAAAGGTAACTCAGTCTGGTACGC,1.61
6,CAAACTAGGTCACAGAGGTCAAAATCCGTGCGTA,8.53
7,TATACAGGGTCAAAGGCCAGGGTACGAATGTCGA,2.06
8,TCTTGGAGATCAGCAGGTTAAGAAAGCTGGCCAA,1.35
9,TGAATGCGGTTATAAGATCAGGGAACGTTGCAAA,-1.13
10,CCAGACAGGTGAAAGGTATCTCAGTCTGGTACGC,2.04
11,CGTCAAAGTTCAACTAAGGCAACGTAAAGCACGC,0.00616
12,GCTGCTAGGTGAGGTTGGTCAGCTAACGGGTACG,2.07
13,CAAACTAGGTCAAGAGGTCAAGGTCCGCTTCCCG,8.52
14,ATATGTAGGTTAAGGGACATTCAGGTTGGTTCGC,6.93
15,CCGACTGGGGCATAAGGTTACCGTAAGCCAGCCC,3.14
16,CGAACTAGGTCAAGGACAGTGACTCTCCGCACGC,8.38
17,ACTAGCAGGCCAAGTTTGGGTCAGTCAAACAAAG,0.456
18,CCTACTGGGCCATTCCGAGGTCATTGATCATATG,4.18
19,CCAGACAGGTGAAAGCTAACTCAGTCTGGTACGC,1.15
20,CGTCCAAGGTCAGAGGTCAGTGAAGAGATGACGG,2.44

# Tested on: PPARg:RXRa IVT, anti-PPARg (NR concentration 270 nM, RXRa partner concentration 90 nM)
# Test: as above
# Procedure, shortened: as §1
row,Sequence,PBM binding z-score
1,TCTCGGAGGACACGACAGGTCAGAGCTCGACATC,0.745
2,CCTCGGAGGACTGAAGGTCAGAGCTGTCCGCTTT,-0.254
3,TCGGACAGGTGAAGGTAACTCAGGTACGCAGTCG,1.01
4,CCGTACGGGTCACTCCAGGTTATAGCATCGGAGT,2.49
5,TCGAGTAGGTTAGGGGAATTCAGAATGGCGTCGA,1.78
6,CGTTACGGGTCACGAGGTTATAGCACGACGAGCG,5.57
7,GGAACGAGGACATTCGAGTTGATAGCATGGCGAT,0.192
8,CGTCAAAGTTCTACTAAGGTAACGTAAAGCACGC,0.848
9,TCATATAGGTAAAGGTGACAGTCGAACGATATGA,4.07
10,CTCGAAAGGTCGTGCTCAGGAGAGTATACCAAAC,1.49
11,GGAACGAGGGCATTCGAGTTTATAGCATGGCGAT,2.31
12,GATACAGGGTCACGGCCAGAGTACGCGTATTGAT,5.49
13,ATATGTAAGTTATCGGGTCATTCAGTTTGCGCAT,3.27
14,TCACCAAGGTGAGCTGAGGTCGTTGATCCAACTC,1.53
15,GCATATCGGTAATACAAGGTGAAAGTCCGATTGT,0.945
16,ACAGACAGGTGATGAAGGTCACTCAGGCTATCAT,1.97
17,ACAGACAGGTGCTGAAGGTAACTCAGGCTATCAT,-0.503
18,CCTTACGGGTCAAGGTTCTAGCACGGGTGGTACG,3.25
19,ACTAGCAGGCAAAGTTTGGGTCACTCAAACAAAG,0.492
20,GATACAGGGTCAGCTAGAGGCCAGGGTATGGAAA,2.38

row,Sequence,PBM binding z-score
1,ACTAGCAGGCCAAGTTTGCGTCACTCAAACAAAG,0.225
2,GTACCAAGGTGAATAGGTAGTTGATGAGTAGGCG,1.76
3,ATCGAAAGGTCGACAAGGTGAGTATACACCGTTT,1.98
4,CAGCCTAGGTCAGGGGCAGTATAGGAGGAACGTT,1.71
5,CAAGACAGGTGAAAGGTAACTCAGTCTGGTACGC,2.88
6,CAAACTAGGTCACAGAGGTCAAAATCCGTGCGTA,9.12
7,TATACAGGGTCAAAGGCCAGGGTACGAATGTCGA,4.98
8,TCTTGGAGATCAGCAGGTTAAGAAAGCTGGCCAA,-0.4
9,TGAATGCGGTTATAAGATCAGGGAACGTTGCAAA,0.042
10,CCAGACAGGTGAAAGGTATCTCAGTCTGGTACGC,1.9
11,CGTCAAAGTTCAACTAAGGCAACGTAAAGCACGC,2
12,GCTGCTAGGTGAGGTTGGTCAGCTAACGGGTACG,0.995
13,CAAACTAGGTCAAGAGGTCAAGGTCCGCTTCCCG,8.45
14,ATATGTAGGTTAAGGGACATTCAGGTTGGTTCGC,6.99
15,CCGACTGGGGCATAAGGTTACCGTAAGCCAGCCC,3.4
16,CGAACTAGGTCAAGGACAGTGACTCTCCGCACGC,8.3
17,ACTAGCAGGCCAAGTTTGGGTCAGTCAAACAAAG,0.754
18,CCTACTGGGCCATTCCGAGGTCATTGATCATATG,4.34
19,CCAGACAGGTGAAAGCTAACTCAGTCTGGTACGC,0.32
20,CGTCCAAGGTCAGAGGTCAGTGAAGAGATGACGG,4.65
